# Data reported in ChEMBL document CHEMBL3988442, “University of Dundee, Small-Polar-MMV Screening Library” (2021).
# The whole screen tested about 48,000 compounds, of which about 13,000 (27%) showed an effect of 50% or more. The list shows a part of the results.
# Tested on: Wolbachia pipientis
# Assay: Anti-Wolbachia Cell-Based Screen
# Format: functional
# Design: scale not given: in the data most compounds retested in dose-response had high values
# Conditions: 5 µM
row,SMILES,Percent Effect [%]
1,CC(C)(O)CN1CCN(C(=O)c2cc(Cl)cc3cccnc23)CC1,-2.728
2,Cc1cccc(C)c1-n1nnnc1C1(NCc2ccco2)CCCC1,75.79
3,Cc1csc(CN(C)C(=O)C2CCC(=O)N(CCN(C)C)C2)n1 (stereo unspecified),2.129
4,Cc1cnccc1-c1cnn(CCNC(=O)c2ccncc2)c1C1CC1.Cl,189.5
5,CCC(=O)N1CCC2(C=C(C(=O)N3CCCC3)c3ccccc32)CC1,109
6,O=C1N(CCC2CCCCC2)CCCC1(O)CNCCc1ccccc1 (stereo unspecified),4.403
7,O=C(O)c1cccnc1CN1CCOc2ccccc2C1,-4.779
8,NC(=O)CCn1ccc(NCc2cc(F)ccc2Br)n1,-14.37
9,Fc1cccc(C(NCc2ncc[nH]2)c2ccccn2)c1 (stereo unspecified),-5.246
10,Cn1cc(CN2CCCn3cnc(CN4CCCC4=O)c3C2)cn1,-11.95
11,Cc1c(C(=O)NS(=O)(=O)c2ccc(F)cc2)cnn1CC(C)C,6.603
12,CCCc1cc(C(=O)NC(COC)c2ccnn2C)no1 (stereo unspecified),98.08
13,c1ccc(N2CCOCC3(CCCN(c4nccs4)C3)C2)nc1 (stereo unspecified),105.2
14,COc1cc(C)nc(N2CCN(Cc3nccn3C)CC2)n1,16.21
15,CN(C)S(=O)(=O)N1CCN(c2ccnc(N3CCCC3)n2)CC1,6.981
16,CCOC1CCN(C(=O)NCc2ccc(C(=O)N(C)C(C)C)cc2)CC1,-14.18
17,Cc1ccc(C2CCCN2S(=O)(=O)N(C)Cc2cnn(C)c2)o1 (stereo unspecified),13.71
18,CCc1nc(CN(C)C2CCN(Cc3ccc(C#N)cc3F)C2)no1 (stereo unspecified),1.706
19,Cc1cc(C(=O)NCc2ccc(N3CCCC(C(N)=O)C3)cc2)[nH]n1 (stereo unspecified),-1.321
20,CCn1cc(SCC(=O)N2CCCC(O)(CO)C2)c2ccccc21 (stereo unspecified),-16.21
21,COCCC(=O)N1CCC(Nc2ncc(Cl)cn2)CC1,-4.765
22,O=C(c1cccn1Cc1cccs1)N1CCSCC1,87.27
23,O=C(NCc1cccnc1)N[C@H]1CC[C@@]2(CCC(=O)N2CC2CC2)CC1.O=C(O)C(F)(F)F,109.8
24,O=C1CC[C@H](C(=O)N(CCc2ccccc2)C2CCOC2)N1 (stereo partly specified),-17.91

row,SMILES,Percent Effect [%]
1,O=C(CCN1CCCN(c2nccs2)CC1)NCC1CCCCC1,-7.888
2,CS(=O)(=O)NC[C@]12COC[C@H]1CN(C(=O)c1ccccc1)C2,7.31
3,Cc1nn(C)c(N2CCOCC2)c1CNC1CCOc2ccccc21 (stereo unspecified),-6.51
4,Cc1ccccc1SC1CCN(C(=O)[C@@H]2C[C@@H](N)CN2)CC1,-21.68
5,Cc1c(C(=O)N2CCC3(CCC(=O)N(CCN(C)C)C3)CC2)ccn1C,2.177
6,Cc1c(CCC(=O)N2CCCC2c2ccnc(N(C)C)c2)cnn1C (stereo unspecified),100.7
7,CCCN(CC1CC1)C(=O)Nc1ccc(N2CCSCC2)cc1C,-17.78
8,c1cnc(OCc2nnc3n2CCN(Cc2ccco2)C3)nc1,-5.792
9,CN(CCc1ccncc1)C(=O)C1CSCN1C(=O)CC(C)(C)C (stereo unspecified),109.1
10,O=C(O)C(F)(F)F.O=C(O)C(F)(F)F.c1ccc(CN2CCOCC3(CCN(C4CCOCC4)C3)C2)cc1 (stereo unspecified),-14.02
11,Cn1cc(N2CCC(NC(=O)c3ccccc3Cl)C2=O)cn1 (stereo unspecified),-3.21
12,CC(=O)Nc1cccc(C(=O)N2CCc3c(nc(N(C)C)[nH]c3=O)C2)c1,-4.662
13,CN(Cc1ccsc1)c1nc(-c2ccccn2)nc2c1CCNCC2,9.446
14,CSc1ncc(CNC(C)c2cnn(-c3ccccc3)c2C)cn1 (stereo unspecified),31.2
15,CCOC(=O)N1CCN(C(=O)c2sc(-c3ccccc3)nc2C)CC1,-9.068
16,O=C(COc1ccccc1F)NCCC(O)c1ccco1 (stereo unspecified),-8.311
17,CCOc1c(CNCCCn2ccnc2)cc(Cl)cc1OC.Cl.Cl,2.415
18,Nc1no[n+]([O-])c1C(=O)NCc1ccccn1,131.2
19,Cc1nn(C)c(C)c1C1COCCN1C(=O)CC(C)(C)C (stereo unspecified),-9.995
20,Cc1ccc(-c2cc(-c3nc(CN4CCN(C)CC4)no3)n[nH]2)cc1,-2.901
21,O=C1CCc2cc(-c3csc(CCN4CCCC4=O)n3)ccc2N1,-1.736
22,CCOCC1CN(C(=O)Cc2ccccn2)Cc2c1cnn2C.O=C(O)C(F)(F)F.O=C(O)C(F)(F)F (stereo unspecified),-14.09
23,CN(C)C(=O)[C@H]1C[C@@H]2CCN(C3CCOCC3)C[C@H]2O1,-14.13
24,CCN(C)C(=O)c1ccc2c(c1)C(c1nc[nH]n1)CN2S(C)(=O)=O (stereo unspecified),-2.777

row,SMILES,Percent Effect [%]
1,CN(Cc1ccccc1NCc1cccnc1)C(=O)c1cccs1,7.108
2,COc1ccc(C2CCCN2c2ccc(C#N)cn2)c(OC)c1 (stereo unspecified),3.649
3,CCN(C(=O)C1CCC1)C(c1cccnc1)c1ccc2c(c1)CCO2 (stereo unspecified),-9.854
4,COc1ccc(Oc2cccc(C#N)n2)cc1CN1CCCC1,-5.576
5,COc1ccccc1-c1c[nH]c(C2CCCN2)n1.Cl.Cl (stereo unspecified),-20.8
6,CCOCC1CN(C(=O)c2cccn2C)Cc2cnn(CC3CC3)c21.O=C(O)C(F)(F)F (stereo unspecified),-14.68
7,CN(CCOCC1CC1)C(=O)Nc1ccc([S+](C)[O-])c(F)c1 (stereo unspecified),94.49
8,Cl.O=C(NCc1ccc(F)cc1)N1CCN(CC(O)C2CC2)CC1 (stereo unspecified),111
9,CNC(=O)C(C)(C)CNC(=O)Nc1ccncc1C,-8.722
10,Cn1cc(CCCNC(=O)NCC(O)c2ccsc2)cn1 (stereo unspecified),-8.721
11,Cc1cnn(CC(C)NCc2cc(=O)n3cc(C)ccc3n2)c1 (stereo unspecified),5.917
12,CC(NC(=O)NCc1cccnc1N1CCCCC1)c1nccs1 (stereo unspecified),-5.623
13,Cc1cccc(C)c1C(=O)N1C[C@@H](CN2CCOCC2)[C@@H](CO)C1,-12.05
14,Oc1nnc(-c2cccs2)c2sc(N3CCCC3)nc12,-2.433
15,O=c1cc(CN(CCO)C2CC2)nc2ccc(Br)cn12,3.193
16,COc1ccc(CN2CCCn3cncc3C2)cc1Cn1cncn1,17.87
17,Cc1cnn(CC2CCCCN2Cc2nccn2CC(F)(F)F)c1 (stereo unspecified),101.7
18,O=C(NCCc1nncn1C1CC1)C1SCCc2ccccc21 (stereo unspecified),-2.915
19,CCCC(O)CN1CCC(=O)N(C)Cc2cc(F)ccc21 (stereo unspecified),92.66
20,CC(C)(NS(C)(=O)=O)c1nc(-c2ccc(F)cc2Cl)no1,95.59
21,O=C(C1CCOc2ccccc21)N1CCOc2cccc(F)c21 (stereo unspecified),6.908
22,CCCSCC(=O)Nc1ncn(CC(=O)N2CCCCCC2)n1,-27.1
23,CC(C)N(Cc1ccc(C#N)cc1)C(=O)Nc1ccncc1,-13.59
